Results on 14 molecules are retold here after PubChem BioAssay (NCI).

Several values for one entry are separate records, joined by “and”; a condition that tells them apart may be missing. Identical values can stand only once. Compounds without any hit were thinned out: in the full panel of roughly 83,000, 20% have a hit.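 Percent growth is the endpoint: 0 to 100 indicates growth inhibition (40 means 60% inhibition), 0 means no net growth, and negative values indicate cell death.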 Where a structure was tested more than once in an assay, its records may differ in their call. Activity calls are given as the source filed them. Rule for the calls: active = growth percent below 10; inactive = the rest.

Test systems include DU-145 prostate; K-562 leukemia; MALME-3M melanoma; MDA-MB-231 breast; RXF 393 renal; SF-268 CNS; SF-295 CNS; SF-539 CNS; UACC-257 melanoma; M14 melanoma.
What all share (assay): NCI-60 one-dose screen, 48 h (100 = growth as untreated, 0 = no growth, -100 = all killed)
Common to all, as to conditions: 10 µM unless noted

For the molecule `CC1CCCc2sc3nc(NNC(=O)c4cnccn4)n(-c4ccccc4)c(=O)c3c21` (stereo not given), the growth in the assay with DU-145 prostate is 12.2% (inactive) and 12.9% (inactive); with K-562 leukemia, 14.2% (inactive) and 13.4% (inactive); with MALME-3M melanoma, 15.9% (inactive) and 11.2% (inactive); in the assay on MDA-MB-231 breast, 28.9% (inactive) and 25.5% (inactive); in the assay on RXF 393 renal, 11.2% (inactive) and -15.9% (active); with SF-268 CNS it was 14.5% (inactive) and 5.5% (active). Further, the growth in the assay with SF-295 CNS was 22.7% (inactive) and 11.3% (inactive); in the assay on SF-539 CNS, 6.89% (active) and 6.17% (active); in the assay with UACC-257 melanoma, -7.57% (active) and -18.3% (active); in the assay on M14 melanoma, 7.99% (active) and -2.42% (active).

`Nc1cc(-c2cccc(OC(F)(F)F)c2)nc2ccc(N3CCCC3)cc12`: the growth with DU-145 prostate was 14.4% (inactive) and 16.2% (inactive) and 5.85% (active); with K-562 leukemia, -12.9% (active) and 4.92% (active) and 3.73% (active); with MALME-3M melanoma, -28.6% (active) and 51.7% (inactive) and 24.8% (inactive); in the assay with MDA-MB-231 breast, 5.28% (active) and 18.1% (inactive) and 29.3% (inactive); in the assay on RXF 393 renal, 7.48% (active) and 12.1% (inactive) and 20.7% (inactive); in the assay on SF-268 CNS, 26.1% (inactive) and 28.4% (inactive) and 27.6% (inactive). The growth in the assay on SF-295 CNS is 5.27% (active) and 16.2% (inactive) and 9.05% (active); in the assay on SF-539 CNS, -39.9% (active) and -21.2% (active) and -28.5% (active); in the assay on UACC-257 melanoma, -42.2% (active) and 74.8% (inactive) and 48.9% (inactive); in the assay with M14 melanoma, -72.1% (active) and 1.77% (active) and -1.96% (active).

In the case of `CO/N=C/C=C\C(=O)N/C=C/C[C@H]1/C=C/[C@H](O)/C=C\C=C\c2cccc(O)c2C(=O)O1`, the growth was 55.6% (inactive) and 40% (inactive) in the assay on DU-145 prostate; 4.46% (active) and 2.94% (active) with K-562 leukemia; 59.8% (inactive) and 22.5% (inactive) in the assay on MALME-3M melanoma; 27.3% (inactive) and 41.9% (inactive) in the assay with MDA-MB-231 breast; 51% (inactive) and 55.5% (inactive) in the assay on RXF 393 renal; 45.5% (inactive) and 31.9% (inactive) with SF-268 CNS. Moreover, the growth with SF-295 CNS was -36.9% (active) and -43.7% (active); in the assay with SF-539 CNS, 21% (inactive) and 4.04% (active); in the assay on UACC-257 melanoma, -16.7% (active) and 21.8% (inactive); in the assay on M14 melanoma, -13.4% (active) and -41% (active).

On to `COc1cc(C(=O)c2ccc3c(c2)OCO3)cc(OC)c1OC`, for which the growth in the assay with DU-145 prostate was 10.4% (inactive) and 27.7% (inactive); with K-562 leukemia, 10.7% (inactive); with MALME-3M melanoma, 14.5% (inactive) and 34.1% (inactive); with MDA-MB-231 breast, 53.2% (inactive) and 47.4% (inactive); in the assay on RXF 393 renal, 28.3% (inactive) and 4.22% (active); with SF-268 CNS, 37.3% (inactive) and 40.6% (inactive). Further, the growth is 9.91% (active) and 9.21% (active) in the assay on SF-295 CNS; 18.4% (inactive) and -1.47% (active) in the assay with SF-539 CNS; 18.6% (inactive) and 49.4% (inactive) in the assay with UACC-257 melanoma; 21% (inactive) and 19.9% (inactive) with M14 melanoma.

Turning to `CCOc1ccc2cc(-c3nn(CC4CCN(C)CC4)c4ncnc(N)c34)ccc2c1`, the growth was 102% (inactive) and 69.9% (inactive) with DU-145 prostate; 87.5% (inactive) and 2.73% (active) with K-562 leukemia; 69.7% (inactive) and -46.1% (active) in the assay with MALME-3M melanoma; 85% (inactive) and 11.1% (inactive) with MDA-MB-231 breast; 46.8% (inactive) and -5.36% (active) in the assay on RXF 393 renal; 90% (inactive) and 48.6% (inactive) in the assay with SF-268 CNS. For the same molecule, the growth is 96.9% (inactive) and 50.4% (inactive) with SF-295 CNS; 84.4% (inactive) and 16.7% (inactive) in the assay on SF-539 CNS; -67.9% (active) in the assay on UACC-257 melanoma; 98.4% (inactive) and -77.3% (active) with M14 melanoma.

Regarding `O=[N+]([O-])c1ccc2nc3c4ccccc4c4ccccc4c3nc2c1`, the growth is 100% (inactive) in the assay with DU-145 prostate; 67.4% (inactive) in the assay on K-562 leukemia; 98.6% (inactive) in the assay on MALME-3M melanoma; 70.2% (inactive) in the assay on MDA-MB-231 breast; 96% (inactive) with RXF 393 renal; 78% (inactive) in the assay with SF-268 CNS. Moreover, the growth was 107% (inactive) in the assay with SF-295 CNS, 91% (inactive) in the assay on SF-539 CNS, 82.5% (inactive) in the assay with UACC-257 melanoma and 90.3% (inactive) with M14 melanoma.

In the case of `Fc1ccccc1Nc1n[nH]c(=S)s1`, the growth in the assay with DU-145 prostate was 110% (inactive); with K-562 leukemia, 107% (inactive); with MALME-3M melanoma it was 127% (inactive); in the assay with MDA-MB-231 breast, 109% (inactive); in the assay with RXF 393 renal, 116% (inactive); in the assay on SF-268 CNS, 91.5% (inactive). For the same molecule, the growth is 126% (inactive) with SF-295 CNS, 105% (inactive) in the assay on SF-539 CNS, 103% (inactive) with UACC-257 melanoma and 109% (inactive) in the assay on M14 melanoma.

For `O=C(O)CN(CCN(CC(=O)O)CC(=O)O)CCN(CC(=O)O)CC(=O)O`, the growth with DU-145 prostate is -12.6% (active) and 114% (inactive) and 106% (inactive); in the assay with K-562 leukemia it was 4.41% (active) and 114% (inactive) and 103% (inactive); with MALME-3M melanoma, -4.09% (active) and 112% (inactive) and 102% (inactive); in the assay on MDA-MB-231 breast, 35.8% (inactive) and 100% (inactive) and 90.7% (inactive); in the assay on RXF 393 renal, -19.3% (active) and 108% (inactive) and 109% (inactive); in the assay with SF-268 CNS it was 1.46% (active) and 114% (inactive) and 105% (inactive). In addition, the growth with SF-295 CNS was -23.9% (active) and 112% (inactive) and 105% (inactive); in the assay on SF-539 CNS, -42.7% (active) and 104% (inactive); with UACC-257 melanoma, 0.783% (active) and 105% (inactive) and 102% (inactive); in the assay on M14 melanoma, 18.2% (inactive) and 88.8% (inactive) and 102% (inactive).

For `O=C(CCl)c1ccc2c(c1)Nc1ccccc1S2`, the growth was 104% (inactive) with DU-145 prostate; 29.5% (inactive) and 30.3% (inactive) in the assay with K-562 leukemia; 91.5% (inactive) in the assay with MALME-3M melanoma; 97.7% (inactive) and 89.5% (inactive) with MDA-MB-231 breast; 103% (inactive) in the assay on RXF 393 renal; 104% (inactive) and 98.5% (inactive) in the assay on SF-268 CNS. Moreover, the growth is 94.8% (inactive) and 96.3% (inactive) in the assay on SF-295 CNS; 91.7% (inactive) and 84.5% (inactive) in the assay on SF-539 CNS; 102% (inactive) and 96.8% (inactive) with UACC-257 melanoma; 91.6% (inactive) and 91.5% (inactive) with M14 melanoma.

In the case of `O=C1C2=C(C(=O)c3ccccc31)C(O)(S(=O)(=O)O)C(O)(S(=O)(=O)O)C1N=CC=CC21` (stereo not given), the growth in the assay on DU-145 prostate was 64.2% (inactive) and 48% (inactive); with K-562 leukemia, 13.5% (inactive) and 40% (inactive); in the assay on MALME-3M melanoma, 73% (inactive) and 62.1% (inactive); in the assay on MDA-MB-231 breast, 58.3% (inactive) and 47.6% (inactive); in the assay on RXF 393 renal, 76.7% (inactive) and 58.1% (inactive); in the assay on SF-268 CNS, 52.2% (inactive) and 36.5% (inactive). The growth with SF-295 CNS is 6.52% (active) and 15.4% (inactive); in the assay on SF-539 CNS it was 25.4% (inactive) and 20.8% (inactive); in the assay with UACC-257 melanoma it was 71.4% (inactive) and 35.3% (inactive); in the assay with M14 melanoma, 42.9% (inactive).

For the molecule `COc1ccc2cc3[n+](cc2c1OC)CCc1cc2c(cc1-3)OCO2`, the growth is 92.5% (inactive) and 78.4% (inactive) in the assay with DU-145 prostate; 41.1% (inactive) and 40% (inactive) in the assay on K-562 leukemia; 31.6% (inactive) and 42% (inactive) in the assay on MALME-3M melanoma; 81.7% (inactive) and 87.5% (inactive) in the assay with MDA-MB-231 breast; 89.1% (inactive) and 60.9% (inactive) in the assay with RXF 393 renal; 42.9% (inactive) and 40.7% (inactive) with SF-268 CNS. Also, the growth in the assay with SF-295 CNS was 19.3% (inactive) and 45.1% (inactive); with SF-539 CNS, 68.6% (inactive) and 82.9% (inactive); with UACC-257 melanoma it was 48.1% (inactive) and 88.5% (inactive); in the assay with M14 melanoma, 83.2% (inactive) and 110% (inactive).

For `CN(C)c1ccc(C(=C2C=CC(=[N+](C)C)C=C2)c2ccccc2Cl)cc1`, the growth was -97% (active) in the assay with DU-145 prostate; 7.59% (active) in the assay with K-562 leukemia; -56.3% (active) and -46.1% (active) with MALME-3M melanoma; -36.9% (active) and -66.9% (active) with MDA-MB-231 breast; -84.3% (active) with RXF 393 renal; -84.1% (active) in the assay on SF-268 CNS. Moreover, the growth in the assay on SF-295 CNS is -30.4% (active) and -25.8% (active); in the assay on SF-539 CNS, -58.9% (active) and -92.1% (active); with UACC-257 melanoma it was -77.7% (active); in the assay with M14 melanoma, -62.8% (active) and -95.3% (active).

Regarding `Cc1cccc(/C=C\C(=O)c2ccc(Cl)cc2)c1`, the growth was 114% (inactive) and 96.5% (inactive) with DU-145 prostate; 77% (inactive) and 20.5% (inactive) in the assay on K-562 leukemia; 92.5% (inactive) in the assay on MALME-3M melanoma; 97.6% (inactive) and 116% (inactive) with MDA-MB-231 breast; 112% (inactive) and 97.8% (inactive) in the assay on RXF 393 renal; 102% (inactive) and 92.5% (inactive) in the assay with SF-268 CNS. In addition, the growth was 161% (inactive) and 93.9% (inactive) with SF-295 CNS; 101% (inactive) in the assay with SF-539 CNS; 105% (inactive) and 109% (inactive) in the assay with UACC-257 melanoma; 94.3% (inactive) and 91.1% (inactive) in the assay with M14 melanoma.

As for `CN(Cc1ccccc1)Cc1ccccc1`, the growth is 107% (inactive) with DU-145 prostate; 113% (inactive) with K-562 leukemia; 91.4% (inactive) in the assay on MALME-3M melanoma; 106% (inactive) in the assay on MDA-MB-231 breast; 104% (inactive) in the assay on RXF 393 renal; 97.1% (inactive) in the assay with SF-268 CNS. The growth in the assay on SF-295 CNS was 112% (inactive); with SF-539 CNS, 99.2% (inactive); in the assay on UACC-257 melanoma it was 99.8% (inactive); in the assay on M14 melanoma, 102% (inactive).
